Test results published in PubChem BioAssay (NCI).
Compounds without any hit were thinned out: in the full panel of roughly 83,000, 20% have a hit.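 Cell lines were cultured in 96-well plates, exposed to a single compound concentration, and assessed for percent growth 48 hours later.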 The source made the active and inactive calls. Rule for the calls: active = growth percent below 10; inactive = the rest.

What was measured:
Test in all cases: NCI-60 one-dose screen, 48 h (100 = growth as untreated, 0 = no growth, -100 = all killed)
Conditions in all cases: 10 µM unless noted
SK-MEL-2 melanoma = tested on: SK-MEL-2 melanoma
EKVX NSCLC = tested on: EKVX NSCLC
SN12C renal = tested on: SN12C renal
UO-31 renal = tested on: UO-31 renal
TK-10 renal = tested on: TK-10 renal
ACHN renal = tested on: ACHN renal
CAKI-1 renal = tested on: CAKI-1 renal
A498 renal = tested on: A498 renal
CCRF-CEM leukemia = tested on: CCRF-CEM leukemia
MOLT-4 leukemia = tested on: MOLT-4 leukemia

Measured: growth

C/C(=C(/C)C1CC1CCNC1CCC(NC(=O)OC(C)(C)C)CC1)c1ccccc1 (stereo not given)
inactive: SK-MEL-2 melanoma 95.9% | EKVX NSCLC 73.7% | SN12C renal 76.2% | UO-31 renal 63.8% | TK-10 renal 108% | ACHN renal 87.1% | CAKI-1 renal 53.6% | A498 renal 78% | CCRF-CEM leukemia 54% | MOLT-4 leukemia 61.9%

CC[C@]12C=CCN3CC[C@@]4(c5ccc(OC)cc5N(C)[C@H]4[C@@](O)(C(=O)OC)[C@@H]1OC(=O)CCN1CCc4ccccc4C1)[C@@H]32
inactive: SK-MEL-2 melanoma 108% | EKVX NSCLC 88.6% | SN12C renal 99.4% | UO-31 renal 71.6% | TK-10 renal 98.8% | ACHN renal 99.3% | CAKI-1 renal 80.3% | A498 renal 94.5% | CCRF-CEM leukemia 82.6% | MOLT-4 leukemia 80.5%

Cc1[nH]c(C(=O)Nc2ccccc2OCc2cccc(C(=O)NC3CCCNC3)c2)c(Cl)c1Cl (stereo not given)
inactive: SK-MEL-2 melanoma 102% | A498 renal 66.2%
active: EKVX NSCLC -80.4% | SN12C renal -72.9% | UO-31 renal -13% | TK-10 renal -75% | ACHN renal -86.8% | CAKI-1 renal -91.3% | CCRF-CEM leukemia 2.33% | MOLT-4 leukemia -25.3%

CCc1cc(OC(=O)N2CCC(N3CCCCC3)CC2)ccc1Nc1cc(-c2ccc(-n3cccn3)cc2)[nH]n1
active: CCRF-CEM leukemia 7.95%
inactive: SK-MEL-2 melanoma 95.9% | EKVX NSCLC 97% | SN12C renal 77.7% | UO-31 renal 46% | TK-10 renal 95.7% | ACHN renal 42.9% | CAKI-1 renal 48.4% | A498 renal 71.3% | MOLT-4 leukemia 18.9%

O=C(/C=C/c1ccccc1)c1cccc(O)c1
inactive: SK-MEL-2 melanoma 108% | EKVX NSCLC 98.6% | SN12C renal 98.8% | UO-31 renal 76.2% | TK-10 renal 108% | ACHN renal 106% | CAKI-1 renal 91.5% | A498 renal 105% | CCRF-CEM leukemia 77.8% | MOLT-4 leukemia 85.2%

O=C(CSc1cc[n+](CCCCO)c2ccccc12)n1ccc2ccccc21
inactive: SK-MEL-2 melanoma 111% | EKVX NSCLC 89.3% | SN12C renal 103% | UO-31 renal 63.6% | TK-10 renal 155% | ACHN renal 96.4% | CAKI-1 renal 81.9% | A498 renal 114% | CCRF-CEM leukemia 107% | MOLT-4 leukemia 95.8%

C#CCOc1cccc(-c2nc(N)nc(Nc3ccccc3SSc3ccccc3Nc3nc(N)nc(-c4cccc(OCC#C)c4)n3)n2)c1
inactive: SK-MEL-2 melanoma 96.3% | EKVX NSCLC 37.3% | TK-10 renal 134% | CAKI-1 renal 29.1% | A498 renal 73% | CCRF-CEM leukemia 30.6% | MOLT-4 leukemia 44%
active: SN12C renal 1.17% | UO-31 renal -78.6% | ACHN renal -76.4%

CC1(C)CC[C@]2(C(=O)NCCCCCCN(CCCN)CCCN)CC[C@]3(C)C(=CC[C@@H]4[C@@]5(C)CC[C@H](O)C(C)(C)[C@@H]5CC[C@]43C)[C@@H]2C1
inactive: SK-MEL-2 melanoma 113% | EKVX NSCLC 91.8% | SN12C renal 96.4% | UO-31 renal 85.7% | TK-10 renal 106% | ACHN renal 105% | CAKI-1 renal 75.2% | A498 renal 117% | CCRF-CEM leukemia 105% | MOLT-4 leukemia 102%

N#Cc1cccc(-c2cc(-c3ccc4c(c3)OCCO4)[nH]n2)c1
inactive: SK-MEL-2 melanoma 47.3% | EKVX NSCLC 63.3% | SN12C renal 49.2% | UO-31 renal 42.8% | TK-10 renal 76.8% | ACHN renal 44.2% | CAKI-1 renal 35.8% | A498 renal 28.4% | CCRF-CEM leukemia 14.2% | MOLT-4 leukemia 23%

COc1ccc(C(C)=C(c2ccc(OCCN(C)C)cc2)c2ccc(OCCN(C)C)cc2)cc1
active: SK-MEL-2 melanoma -70.3% | SN12C renal 0.111% | UO-31 renal -59.4% | TK-10 renal -56.1% | ACHN renal -46% | CAKI-1 renal -69.1% | A498 renal -38.9% | CCRF-CEM leukemia -23.6% | MOLT-4 leukemia -37.6%
inactive: EKVX NSCLC 13.5%

COCCOc1ccc2ncc(C#Cc3cncc(C(=O)Nc4ccc(CN5CCN(C)CC5)c(C(F)(F)F)c4)c3)n2n1
active: SK-MEL-2 melanoma -82.7% | UO-31 renal 2.58% | ACHN renal 4.87% | CAKI-1 renal 1.32% | A498 renal -50.4%
inactive: EKVX NSCLC 33.6% | SN12C renal 10.2% | TK-10 renal 14.3% | CCRF-CEM leukemia 11.7% | MOLT-4 leukemia 13.2%

O=S1SC(c2ccccc2)=NN1c1cc(F)cc(F)c1 (stereo not given)
inactive: SK-MEL-2 melanoma 68.1% | EKVX NSCLC 38% | SN12C renal 33.1% | UO-31 renal 22.7% | TK-10 renal 85.8% | ACHN renal 51.5% | CAKI-1 renal 52.4% | A498 renal 12.7% | CCRF-CEM leukemia 18.8% | MOLT-4 leukemia 17.5%

Fc1cc(F)cc(NNC(=S)c2ccccc2)c1
active: SN12C renal 9.96%
inactive: SK-MEL-2 melanoma 76% | EKVX NSCLC 39.7% | UO-31 renal 26.4% | TK-10 renal 92.3% | ACHN renal 55.4% | CAKI-1 renal 56.2% | A498 renal 14.4% | CCRF-CEM leukemia 24.2% | MOLT-4 leukemia 25.1%

N#Cc1c(-c2cccs2)cc(-c2cnccn2)nc1SCC(=O)N/N=C/c1cccs1
inactive: SK-MEL-2 melanoma 78.5% | EKVX NSCLC 59% | SN12C renal 52.1% | UO-31 renal 89.1% | TK-10 renal 65.1% | ACHN renal 49.8% | CAKI-1 renal 30% | A498 renal 25.5% | CCRF-CEM leukemia 90.6% | MOLT-4 leukemia 85.2%

O=C(CSc1nnc(-c2ccc(Cl)cc2)n1-c1ccccc1)Nc1ccccc1Cl
inactive: SK-MEL-2 melanoma 95.5% | EKVX NSCLC 69.7% | SN12C renal 29.4% | UO-31 renal 34.2% | TK-10 renal 85.1% | ACHN renal 21.7% | CAKI-1 renal 74.6% | A498 renal 104% | CCRF-CEM leukemia 76.7% | MOLT-4 leukemia 85.3%

COc1ccc(/C=N/NC(=O)c2c(N)nn(C)c2Nc2ccccc2)cc1
active: SK-MEL-2 melanoma 7.07%
inactive: EKVX NSCLC 69.7% | SN12C renal 57.6% | UO-31 renal 51.2% | TK-10 renal 89.2% | ACHN renal 50% | CAKI-1 renal 39.8% | A498 renal 33.1% | CCRF-CEM leukemia 38.5% | MOLT-4 leukemia 49.4%

Cc1[nH]c(C(=O)Nc2ccccc2OCc2cccc(C(=O)NC3CCNC3)c2)c(Cl)c1Cl (stereo not given)
inactive: SK-MEL-2 melanoma 101% | EKVX NSCLC 79.6% | UO-31 renal 84.9% | TK-10 renal 101% | ACHN renal 74.9% | CAKI-1 renal 27.5% | A498 renal 79.7%
active: SN12C renal -33.5% | CCRF-CEM leukemia 6.3% | MOLT-4 leukemia 1.73%

C=C(C)[C@@H]1CC[C@]2(C(=O)NC3CCCCC3)CC[C@]3(C)[C@H](CC[C@@H]4[C@@]5(C)CC[C@H](N)C(C)(C)[C@@H]5CC[C@]43C)[C@@H]12
inactive: SK-MEL-2 melanoma 105% | EKVX NSCLC 90.7% | SN12C renal 102% | UO-31 renal 80.4% | TK-10 renal 124% | ACHN renal 104% | CAKI-1 renal 65.4% | A498 renal 118% | CCRF-CEM leukemia 79.4% | MOLT-4 leukemia 64.5%

Cc1c(C(=O)/C=C/c2ccc(Cl)cc2)nnn1-c1ccc2oc(=O)ccc2c1
inactive: SK-MEL-2 melanoma 110% | EKVX NSCLC 91.2% | SN12C renal 92.3% | UO-31 renal 73.4% | TK-10 renal 104% | ACHN renal 94.6% | CAKI-1 renal 88.6% | A498 renal 103% | CCRF-CEM leukemia 92.3% | MOLT-4 leukemia 98.9%

N#C/C(=C\c1cccc2c1OCO2)C(=O)Nc1sc2c(c1C#N)CCCC2
inactive: SK-MEL-2 melanoma 106% | EKVX NSCLC 87.8% | SN12C renal 98.3% | UO-31 renal 82.6% | TK-10 renal 120% | ACHN renal 109% | CAKI-1 renal 86.1% | A498 renal 98.6% | CCRF-CEM leukemia 108% | MOLT-4 leukemia 102%

O=C1C(SCc2ccccc2)=C(Cl)CN1c1ccc(Cl)cc1
inactive: SK-MEL-2 melanoma 79.9% | EKVX NSCLC 106% | SN12C renal 100% | TK-10 renal 111% | ACHN renal 98.1% | CAKI-1 renal 90.7% | A498 renal 114% | CCRF-CEM leukemia 70.8% | MOLT-4 leukemia 68%
active: UO-31 renal -88.1%

CC(C)(C)Nc1nc2c(OCCc3ccccc3)cccn2c1-c1cccc(Oc2ccccc2)c1
active: SK-MEL-2 melanoma -26.2% | UO-31 renal 5.5% | ACHN renal 7.39% | CAKI-1 renal 8.12% | MOLT-4 leukemia 5.42%
inactive: EKVX NSCLC 13.5% | SN12C renal 12.3% | TK-10 renal 21.8% | A498 renal 16.2% | CCRF-CEM leukemia 15%

O=C1Nc2ccccc2/C1=C/c1ccc(OCC(=O)c2ccccc2)cc1
inactive: SK-MEL-2 melanoma 113% | EKVX NSCLC 100% | SN12C renal 93.9% | UO-31 renal 69.5% | TK-10 renal 125% | ACHN renal 96.6% | CAKI-1 renal 86.9% | A498 renal 104% | CCRF-CEM leukemia 98.1% | MOLT-4 leukemia 97.8%

CN1CCN(c2ccc(Nc3nc(NCCCNS(=O)(=O)c4ccc(Cl)cc4)c4sccc4n3)cc2)CC1
inactive: EKVX NSCLC 50.8% | SN12C renal 36.7% | CAKI-1 renal 10.8% | A498 renal 19.7% | CCRF-CEM leukemia 13%
active: SK-MEL-2 melanoma -9.34% | UO-31 renal -58.9% | TK-10 renal 9.93% | ACHN renal 6.32% | MOLT-4 leukemia 4.92%

COc1ccc2c(c1)c(-c1nc(N)nnc1-c1c[nH]c3ccccc13)cn2C
inactive: SK-MEL-2 melanoma 52.6% | EKVX NSCLC 43.9% | SN12C renal 53.6% | UO-31 renal 50.9% | TK-10 renal 92.8% | ACHN renal 44.7% | CAKI-1 renal 31.1% | CCRF-CEM leukemia 28.7% | MOLT-4 leukemia 25.5%
active: A498 renal 4.9%

O=c1nc(Nc2ccc([N+](=O)[O-])cc2O)sc2ccccc12
inactive: SK-MEL-2 melanoma 39.4% | EKVX NSCLC 38% | SN12C renal 34.5% | UO-31 renal 35.8% | TK-10 renal 82% | ACHN renal 43.5% | CAKI-1 renal 33% | CCRF-CEM leukemia 16.6% | MOLT-4 leukemia 31.1%
active: A498 renal -7.49%
